In ChEMBL document CHEMBL1961873, “Compounds: GSK PKIS; Assays: Nanosyn kinase panel” (2012) one finds inhibition data, which are given here for seven compounds.

Assay [1] deals with T1, Ephrin type-B receptor 2 (Homo sapiens) (UniProt P29323).
T1 sequence (whole entry): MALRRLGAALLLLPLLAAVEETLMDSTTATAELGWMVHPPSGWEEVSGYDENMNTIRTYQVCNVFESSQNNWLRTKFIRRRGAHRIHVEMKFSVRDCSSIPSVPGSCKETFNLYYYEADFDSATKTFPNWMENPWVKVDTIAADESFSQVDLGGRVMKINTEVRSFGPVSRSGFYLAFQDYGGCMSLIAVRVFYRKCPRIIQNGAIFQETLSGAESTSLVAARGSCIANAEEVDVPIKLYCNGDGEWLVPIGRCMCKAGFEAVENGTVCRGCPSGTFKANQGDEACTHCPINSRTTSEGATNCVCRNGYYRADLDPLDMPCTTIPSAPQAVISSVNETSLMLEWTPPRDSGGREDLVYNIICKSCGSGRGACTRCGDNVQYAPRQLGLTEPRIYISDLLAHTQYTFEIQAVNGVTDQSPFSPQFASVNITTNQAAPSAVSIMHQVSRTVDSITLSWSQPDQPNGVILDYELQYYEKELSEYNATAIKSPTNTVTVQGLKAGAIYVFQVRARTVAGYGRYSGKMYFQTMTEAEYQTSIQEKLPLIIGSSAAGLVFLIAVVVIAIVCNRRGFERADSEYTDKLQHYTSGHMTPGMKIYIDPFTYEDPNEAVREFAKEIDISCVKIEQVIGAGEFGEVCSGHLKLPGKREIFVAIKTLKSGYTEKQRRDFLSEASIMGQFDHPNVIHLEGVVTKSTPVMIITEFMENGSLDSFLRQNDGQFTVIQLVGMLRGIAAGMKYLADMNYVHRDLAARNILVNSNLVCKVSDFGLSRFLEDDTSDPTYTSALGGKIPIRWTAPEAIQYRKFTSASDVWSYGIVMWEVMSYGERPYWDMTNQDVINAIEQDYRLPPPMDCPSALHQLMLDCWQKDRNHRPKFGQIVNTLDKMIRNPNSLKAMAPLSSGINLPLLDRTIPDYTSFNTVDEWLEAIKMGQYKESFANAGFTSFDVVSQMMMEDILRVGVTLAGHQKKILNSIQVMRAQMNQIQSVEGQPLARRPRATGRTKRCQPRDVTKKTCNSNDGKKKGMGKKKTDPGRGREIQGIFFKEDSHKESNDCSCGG
The conditions noted are these: at 1 µM.

For assay [2], the target named is T2, Ephrin type-B receptor 3 (Homo sapiens) (UniProt P54753).
T2 sequence (whole entry): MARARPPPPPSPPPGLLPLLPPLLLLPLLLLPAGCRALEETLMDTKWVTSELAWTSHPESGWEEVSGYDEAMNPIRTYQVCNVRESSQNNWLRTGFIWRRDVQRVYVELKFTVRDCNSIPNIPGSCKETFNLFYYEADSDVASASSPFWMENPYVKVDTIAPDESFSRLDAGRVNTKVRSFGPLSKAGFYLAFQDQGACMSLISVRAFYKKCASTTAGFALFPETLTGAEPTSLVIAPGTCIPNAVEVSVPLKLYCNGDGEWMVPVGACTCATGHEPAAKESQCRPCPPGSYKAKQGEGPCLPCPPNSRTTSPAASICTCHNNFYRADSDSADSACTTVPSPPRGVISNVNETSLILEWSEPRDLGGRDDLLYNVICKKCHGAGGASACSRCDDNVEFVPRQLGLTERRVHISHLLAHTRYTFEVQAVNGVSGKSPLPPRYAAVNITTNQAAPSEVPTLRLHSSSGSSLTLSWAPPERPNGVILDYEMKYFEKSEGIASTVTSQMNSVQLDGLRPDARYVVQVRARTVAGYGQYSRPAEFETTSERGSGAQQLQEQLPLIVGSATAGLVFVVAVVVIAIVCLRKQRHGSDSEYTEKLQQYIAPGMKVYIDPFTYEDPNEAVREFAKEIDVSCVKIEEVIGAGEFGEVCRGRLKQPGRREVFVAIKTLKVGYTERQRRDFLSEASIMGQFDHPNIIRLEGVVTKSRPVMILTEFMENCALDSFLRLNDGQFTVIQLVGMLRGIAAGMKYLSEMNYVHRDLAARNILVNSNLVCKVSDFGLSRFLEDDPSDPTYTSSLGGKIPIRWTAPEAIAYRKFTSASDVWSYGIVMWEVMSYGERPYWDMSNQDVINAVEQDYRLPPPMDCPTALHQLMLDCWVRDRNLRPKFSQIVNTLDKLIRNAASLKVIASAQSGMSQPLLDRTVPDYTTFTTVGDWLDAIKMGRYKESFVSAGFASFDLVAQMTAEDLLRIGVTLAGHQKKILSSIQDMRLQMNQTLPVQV
The conditions noted are these: at 0.1 µM.

In assay [3] the target is T2, Ephrin type-B receptor 3 (Homo sapiens). The conditions noted are these: at 1 µM.
Assay [4] deals with T3, Ephrin type-B receptor 4 (Homo sapiens) (UniProt P54760).
T3 sequence (whole entry): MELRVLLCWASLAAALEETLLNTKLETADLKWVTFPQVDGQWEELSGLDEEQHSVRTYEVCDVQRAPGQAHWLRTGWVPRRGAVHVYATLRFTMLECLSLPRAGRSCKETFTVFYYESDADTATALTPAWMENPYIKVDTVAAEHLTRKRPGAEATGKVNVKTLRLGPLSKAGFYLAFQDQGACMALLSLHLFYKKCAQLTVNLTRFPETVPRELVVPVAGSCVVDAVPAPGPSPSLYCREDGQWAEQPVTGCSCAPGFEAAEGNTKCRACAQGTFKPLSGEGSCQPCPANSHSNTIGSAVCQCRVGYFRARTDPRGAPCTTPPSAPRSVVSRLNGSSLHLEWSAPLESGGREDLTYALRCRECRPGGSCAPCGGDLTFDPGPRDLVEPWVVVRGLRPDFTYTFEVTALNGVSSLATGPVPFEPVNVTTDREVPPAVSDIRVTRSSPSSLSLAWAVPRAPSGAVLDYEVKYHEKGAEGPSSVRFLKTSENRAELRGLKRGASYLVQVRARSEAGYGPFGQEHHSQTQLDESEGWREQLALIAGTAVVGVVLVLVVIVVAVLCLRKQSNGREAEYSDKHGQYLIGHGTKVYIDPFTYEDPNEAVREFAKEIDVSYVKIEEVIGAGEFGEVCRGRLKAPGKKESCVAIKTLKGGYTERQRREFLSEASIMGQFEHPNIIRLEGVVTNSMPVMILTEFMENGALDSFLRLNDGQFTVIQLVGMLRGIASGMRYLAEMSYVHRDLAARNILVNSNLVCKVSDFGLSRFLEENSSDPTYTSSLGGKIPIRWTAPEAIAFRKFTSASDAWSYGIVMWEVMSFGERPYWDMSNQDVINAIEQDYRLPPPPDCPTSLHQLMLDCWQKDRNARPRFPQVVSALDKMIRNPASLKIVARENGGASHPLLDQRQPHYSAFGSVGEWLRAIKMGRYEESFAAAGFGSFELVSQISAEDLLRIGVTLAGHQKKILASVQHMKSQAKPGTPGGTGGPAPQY
The conditions noted are these: at 0.1 µM.

The target in assay [5] is T3, Ephrin type-B receptor 4 (Homo sapiens). The conditions noted are these: at 1 µM.
Assay [6] addresses Receptor tyrosine-protein kinase erbB-2 (Homo sapiens) (UniProt P04626). The conditions noted are these: at 0.1 µM.
Assay [7] shares this target. The conditions noted are these: at 1 µM.
Assay [8] has as its target Receptor tyrosine-protein kinase erbB-4 (Homo sapiens) (UniProt Q15303). The conditions noted are these: at 1 µM.
In assay [9] the target is Tyrosine-protein kinase Fer (Homo sapiens) (UniProt P16591). The conditions noted are these: at 0.1 µM.
The target is the same in assay [10]. The conditions noted are these: at 1 µM.
Assay [11] addresses Tyrosine-protein kinase Fes/Fps (Homo sapiens) (UniProt P07332). The conditions noted are these: at 0.1 µM.
The target is the same in assay [12]. The conditions noted are these: at 1 µM.
The target in assay [13] is Fibroblast growth factor receptor 1 (Homo sapiens) (UniProt P11362). The conditions noted are these: at 0.1 µM.
The target is the same in assay [14]. The conditions noted are these: at 1 µM.
In assay [15] the target is Fibroblast growth factor receptor 2 (Homo sapiens) (UniProt P21802). The conditions noted are these: at 0.1 µM.
Assay [16] shares this target. The conditions noted are these: at 1 µM.
Assay [17] has as its target Fibroblast growth factor receptor 3 (Homo sapiens) (UniProt P22607). The conditions noted are these: at 0.1 µM.
Assay [18] has the same target. The conditions noted are these: at 1 µM.
The target in assay [19] is Fibroblast growth factor receptor 4 (Homo sapiens) (UniProt P22455). The conditions noted are these: at 0.1 µM.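 Also: values are mean percent inhibition of FGFR4.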
Assay [20] concerns the target Receptor tyrosine-protein kinase erbB-4 (Homo sapiens) (UniProt Q15303). The conditions noted are these: at 0.1 µM.

Sequence of Receptor tyrosine-protein kinase erbB-4 (Homo sapiens) (Q15303 whole entry): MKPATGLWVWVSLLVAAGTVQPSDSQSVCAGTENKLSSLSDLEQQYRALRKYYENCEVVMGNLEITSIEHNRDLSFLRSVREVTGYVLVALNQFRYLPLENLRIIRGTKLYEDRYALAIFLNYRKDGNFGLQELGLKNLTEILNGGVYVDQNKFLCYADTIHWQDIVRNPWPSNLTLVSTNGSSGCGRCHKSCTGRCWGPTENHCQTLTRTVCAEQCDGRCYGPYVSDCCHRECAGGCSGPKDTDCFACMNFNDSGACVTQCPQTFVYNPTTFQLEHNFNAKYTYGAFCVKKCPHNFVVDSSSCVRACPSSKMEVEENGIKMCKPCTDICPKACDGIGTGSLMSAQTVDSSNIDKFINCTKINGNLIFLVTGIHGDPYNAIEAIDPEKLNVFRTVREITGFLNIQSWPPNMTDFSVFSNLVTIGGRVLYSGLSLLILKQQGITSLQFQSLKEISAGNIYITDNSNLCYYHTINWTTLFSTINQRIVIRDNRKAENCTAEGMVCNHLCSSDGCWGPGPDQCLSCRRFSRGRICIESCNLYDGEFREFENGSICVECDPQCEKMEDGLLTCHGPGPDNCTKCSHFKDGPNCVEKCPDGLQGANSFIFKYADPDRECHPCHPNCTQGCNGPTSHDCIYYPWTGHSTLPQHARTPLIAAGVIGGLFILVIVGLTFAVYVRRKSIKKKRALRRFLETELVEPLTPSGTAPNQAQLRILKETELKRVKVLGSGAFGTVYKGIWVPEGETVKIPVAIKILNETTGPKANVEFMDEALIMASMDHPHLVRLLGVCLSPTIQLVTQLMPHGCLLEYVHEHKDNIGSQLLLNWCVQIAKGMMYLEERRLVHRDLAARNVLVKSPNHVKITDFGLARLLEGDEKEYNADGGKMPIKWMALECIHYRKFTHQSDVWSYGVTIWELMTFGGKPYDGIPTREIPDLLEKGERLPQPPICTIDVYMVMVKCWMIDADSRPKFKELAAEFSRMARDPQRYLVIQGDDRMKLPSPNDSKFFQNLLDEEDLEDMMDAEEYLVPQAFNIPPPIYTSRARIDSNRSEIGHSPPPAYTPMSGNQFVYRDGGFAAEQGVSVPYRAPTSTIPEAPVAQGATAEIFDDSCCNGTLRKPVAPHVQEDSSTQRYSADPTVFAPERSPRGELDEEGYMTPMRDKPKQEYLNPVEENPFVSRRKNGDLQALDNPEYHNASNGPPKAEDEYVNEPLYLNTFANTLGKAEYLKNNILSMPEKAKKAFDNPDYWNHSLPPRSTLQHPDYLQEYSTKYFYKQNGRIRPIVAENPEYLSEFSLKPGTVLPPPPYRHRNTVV
Sequence of Fibroblast growth factor receptor 2 (Homo sapiens) (P21802 22-821 limits assumed): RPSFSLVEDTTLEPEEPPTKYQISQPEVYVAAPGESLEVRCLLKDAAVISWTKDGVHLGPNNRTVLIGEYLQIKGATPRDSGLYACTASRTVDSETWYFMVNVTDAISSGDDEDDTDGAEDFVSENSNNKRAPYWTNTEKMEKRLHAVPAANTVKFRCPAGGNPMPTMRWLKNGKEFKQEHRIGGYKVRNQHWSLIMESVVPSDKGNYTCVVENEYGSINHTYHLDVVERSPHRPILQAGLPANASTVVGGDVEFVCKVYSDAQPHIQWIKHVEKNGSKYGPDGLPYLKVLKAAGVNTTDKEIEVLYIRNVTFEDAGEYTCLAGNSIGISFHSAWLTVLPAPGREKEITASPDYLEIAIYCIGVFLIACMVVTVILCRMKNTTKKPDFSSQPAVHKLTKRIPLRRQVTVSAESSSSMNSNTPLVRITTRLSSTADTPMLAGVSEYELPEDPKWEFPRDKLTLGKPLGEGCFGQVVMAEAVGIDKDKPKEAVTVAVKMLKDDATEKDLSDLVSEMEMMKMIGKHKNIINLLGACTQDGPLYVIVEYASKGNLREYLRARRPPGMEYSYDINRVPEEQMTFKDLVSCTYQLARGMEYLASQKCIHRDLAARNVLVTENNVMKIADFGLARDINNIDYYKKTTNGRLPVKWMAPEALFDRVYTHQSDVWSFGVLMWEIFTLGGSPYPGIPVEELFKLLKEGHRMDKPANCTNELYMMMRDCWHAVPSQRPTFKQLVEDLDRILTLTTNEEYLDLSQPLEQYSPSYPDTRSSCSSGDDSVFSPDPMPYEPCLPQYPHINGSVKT
Sequence of Receptor tyrosine-protein kinase erbB-2 (Homo sapiens) (P04626 whole entry): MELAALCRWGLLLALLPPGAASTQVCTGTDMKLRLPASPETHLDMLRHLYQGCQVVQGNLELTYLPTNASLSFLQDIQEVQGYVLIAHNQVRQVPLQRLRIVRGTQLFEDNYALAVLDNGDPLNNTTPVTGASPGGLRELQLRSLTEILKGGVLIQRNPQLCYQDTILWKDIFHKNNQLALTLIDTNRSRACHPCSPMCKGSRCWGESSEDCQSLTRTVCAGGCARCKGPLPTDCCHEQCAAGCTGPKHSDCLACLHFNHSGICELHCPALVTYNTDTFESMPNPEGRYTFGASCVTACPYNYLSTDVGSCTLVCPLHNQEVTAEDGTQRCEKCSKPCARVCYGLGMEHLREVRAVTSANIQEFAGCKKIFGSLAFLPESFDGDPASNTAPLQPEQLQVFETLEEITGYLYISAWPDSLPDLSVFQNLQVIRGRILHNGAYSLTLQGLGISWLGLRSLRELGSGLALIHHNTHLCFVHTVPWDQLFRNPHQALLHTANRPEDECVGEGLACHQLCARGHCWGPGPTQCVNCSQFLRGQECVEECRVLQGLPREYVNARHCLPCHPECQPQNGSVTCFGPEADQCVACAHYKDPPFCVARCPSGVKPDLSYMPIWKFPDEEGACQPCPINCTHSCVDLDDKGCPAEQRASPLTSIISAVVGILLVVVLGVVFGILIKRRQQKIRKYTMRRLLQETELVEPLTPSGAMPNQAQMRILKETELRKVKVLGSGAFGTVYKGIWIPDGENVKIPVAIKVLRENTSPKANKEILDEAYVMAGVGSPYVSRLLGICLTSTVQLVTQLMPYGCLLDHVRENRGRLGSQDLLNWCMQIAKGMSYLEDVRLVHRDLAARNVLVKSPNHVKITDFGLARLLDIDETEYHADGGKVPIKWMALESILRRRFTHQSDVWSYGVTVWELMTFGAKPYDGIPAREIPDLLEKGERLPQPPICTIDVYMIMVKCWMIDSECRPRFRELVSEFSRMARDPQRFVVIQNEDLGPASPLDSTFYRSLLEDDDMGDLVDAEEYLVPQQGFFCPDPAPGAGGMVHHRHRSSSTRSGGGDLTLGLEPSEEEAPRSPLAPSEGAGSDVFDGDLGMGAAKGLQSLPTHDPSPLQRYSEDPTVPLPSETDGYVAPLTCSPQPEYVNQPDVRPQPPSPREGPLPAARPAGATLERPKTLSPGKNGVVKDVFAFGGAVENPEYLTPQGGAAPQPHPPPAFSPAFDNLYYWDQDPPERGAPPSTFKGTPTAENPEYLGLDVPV
Sequence of Fibroblast growth factor receptor 1 (Homo sapiens) (P11362 22-822 limits assumed): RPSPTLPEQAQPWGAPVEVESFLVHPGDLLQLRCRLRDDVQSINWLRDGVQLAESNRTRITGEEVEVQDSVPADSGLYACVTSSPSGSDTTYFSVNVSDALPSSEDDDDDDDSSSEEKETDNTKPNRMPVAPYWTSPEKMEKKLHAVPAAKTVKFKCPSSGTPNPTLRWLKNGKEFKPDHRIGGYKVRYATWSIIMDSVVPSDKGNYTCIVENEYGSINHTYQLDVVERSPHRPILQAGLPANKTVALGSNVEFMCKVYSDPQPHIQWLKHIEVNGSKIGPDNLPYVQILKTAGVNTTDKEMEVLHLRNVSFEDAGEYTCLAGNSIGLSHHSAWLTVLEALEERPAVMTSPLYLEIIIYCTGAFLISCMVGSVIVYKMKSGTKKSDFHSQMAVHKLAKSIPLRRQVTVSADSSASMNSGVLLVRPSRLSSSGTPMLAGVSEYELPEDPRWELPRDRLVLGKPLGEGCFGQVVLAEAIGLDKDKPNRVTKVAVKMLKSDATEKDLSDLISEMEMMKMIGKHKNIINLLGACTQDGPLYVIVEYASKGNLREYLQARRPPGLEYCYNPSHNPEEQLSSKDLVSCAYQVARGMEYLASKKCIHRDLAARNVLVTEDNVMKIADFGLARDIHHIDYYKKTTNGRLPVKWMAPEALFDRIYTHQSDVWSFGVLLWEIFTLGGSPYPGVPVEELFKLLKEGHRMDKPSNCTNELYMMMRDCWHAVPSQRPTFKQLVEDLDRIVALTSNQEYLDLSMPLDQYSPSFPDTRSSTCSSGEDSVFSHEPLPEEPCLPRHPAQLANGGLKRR
Sequence of Tyrosine-protein kinase Fer (Homo sapiens) (P16591 whole entry, looked up): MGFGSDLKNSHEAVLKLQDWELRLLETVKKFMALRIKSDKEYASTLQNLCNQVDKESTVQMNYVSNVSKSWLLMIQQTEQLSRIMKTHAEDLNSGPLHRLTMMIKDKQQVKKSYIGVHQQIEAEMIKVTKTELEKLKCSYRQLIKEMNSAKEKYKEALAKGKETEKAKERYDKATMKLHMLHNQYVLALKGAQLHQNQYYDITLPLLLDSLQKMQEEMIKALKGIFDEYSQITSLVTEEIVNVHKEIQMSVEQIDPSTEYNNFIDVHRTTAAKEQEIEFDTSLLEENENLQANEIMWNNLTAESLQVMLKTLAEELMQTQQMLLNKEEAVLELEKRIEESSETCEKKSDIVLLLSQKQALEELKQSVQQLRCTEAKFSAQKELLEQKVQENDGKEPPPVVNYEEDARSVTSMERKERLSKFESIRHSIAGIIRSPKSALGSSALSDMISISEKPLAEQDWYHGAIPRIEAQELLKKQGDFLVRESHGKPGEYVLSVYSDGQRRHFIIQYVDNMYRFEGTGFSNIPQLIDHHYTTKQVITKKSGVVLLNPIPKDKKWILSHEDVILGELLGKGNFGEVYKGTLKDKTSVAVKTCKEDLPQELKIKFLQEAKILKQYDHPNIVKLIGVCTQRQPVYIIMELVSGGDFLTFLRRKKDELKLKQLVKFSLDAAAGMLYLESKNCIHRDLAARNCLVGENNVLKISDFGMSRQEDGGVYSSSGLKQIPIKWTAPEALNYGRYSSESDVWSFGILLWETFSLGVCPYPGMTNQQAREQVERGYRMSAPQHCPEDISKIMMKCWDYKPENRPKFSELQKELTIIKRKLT

In general, inhibition refers to the drop in the measured response relative to a control, in per cent. On to `Nc1nc(-c2cccc(Cl)c2)c(-c2ccc3ncccc3n2)s1`, for which the inhibition in assay [1] was 15.5%; in [2], 5.95%; in [3], 5.53%; in assay [4], 2.58%; in [5], 3.57%; in assay [6], 2.61%. Besides, the inhibition is 5.7% in [7]; 28.1% in assay [8]; 4.91% in assay [9]; 3.32% in assay [10]; 3.08% in assay [11]; 4.47% in assay [12]. The inhibition in assay [13] was determined as 3.71%; in assay [14] it was 7.27%; in [15], 5.51%; in [16], 7.42%; in [17] it was 4.38%; in assay [18] it was 8.26%. Also, the inhibition in assay [19] is -1.18%.

For `Fc1ccc(-c2nn3ccccc3c2-c2ccncc2)cc1`, the inhibition in assay [1] was 17.7%; in assay [2], 4.48%; in assay [3] it was 8.05%; in assay [4], 1.73%; in assay [5], 4.73%; in assay [6] it was 1.52%. In addition, the inhibition in assay [7] was determined as 2.31%; in assay [20] it was 10.8%; in [8], 27.2%; in [9] it was 1.5%; in [10] it was 0.75%; in [11], 0.57%. Further, the inhibition was 0.96% in assay [12]; 3.29% in [13]; 0.56% in assay [14]; -0.01% in assay [15]; 6.38% in assay [16]; 5.68% in [17]. For the same compound, the inhibition in assay [18] was 2.66%; in assay [19] it was 0.84%.

Take `NS(=O)(=O)c1ccc(Nc2ncc(-c3ccccc3)o2)cc1`: the inhibition in assay [1] was determined as 7.75%; in [2] it was 4.17%; in assay [3], 3.33%; in assay [4], 2.27%; in [5] it was 1.72%; in assay [6] it was 2.57%. Besides, the inhibition in assay [7] was 2.77%; in [20], 8.79%; in assay [8], 10.5%; in assay [9], 2.73%; in assay [10], 4.95%; in assay [11], 2.8%. For the same compound, the inhibition in assay [12] came to 4.88%; in assay [13] it was 6.58%; in [14], 8.69%; in assay [15], 7.74%; in [16], 16.1%; in [17], 7.08%. Also, the inhibition in [18] worked out at 11.2%; in [19] it was 2.06%.

Take `CS(=O)(=O)CCNCc1ccc(-c2ccc3ncnc(Nc4ccc(OCc5ccccc5)c(C(F)(F)F)c4)c3c2)o1`: the inhibition in assay [1] was 5.29%; in assay [2], 2.9%; in assay [3], 3.77%; in assay [4], 3.21%; in [5], 3.55%; in assay [6], -0.56%. For the same compound, the inhibition in assay [7] came out at 10.4%; in [20], 9.71%; in assay [8] it was 33.4%; in assay [9], 4.03%; in assay [10] it was 1.94%; in [11], 3.29%. Moreover, the inhibition in assay [12] amounted to 3.27%; in assay [13], 1.07%; in assay [14], 5.49%; in assay [15], 3.74%; in assay [16], 6.37%; in assay [17], 4.77%. The inhibition in [18] was found to be 5.71%; in [19], 2.52%.

In the case of `Fc1cccc(COc2ccc(Nc3ncnc4sc(-c5ccco5)cc34)cc2Cl)c1`, the inhibition in [1] is 8.15%; in [2] it was 5.55%; in [3] it was 4.99%; in assay [4], 4%; in assay [5], 2.19%; in assay [6] it was -0.58%. Further, the inhibition in assay [7] is 14.7%; in assay [20], 28.4%; in [8], 75.8%; in [9], 1.71%; in assay [10], 3.22%; in [11], 3.4%. In addition, the inhibition is 2.89% in assay [12]; 1.73% in [13]; 5.35% in [14]; 4.08% in assay [15]; 8.41% in [16]; 5.53% in assay [17]. The values for the inhibition in [18] and in [19] were 5.9% and 0.31%, respectively.

With `CCCN1CCC(c2ccc(Nc3nc(Nc4cc(F)ccc4C(N)=O)c4cc[nH]c4n3)c(OC)c2)CC1`, the inhibition was 8.57% in assay [1]; 7.06% in assay [2]; 2.33% in [3]; 3.08% in assay [4]; 2.91% in [5]; 5.68% in assay [6]. In addition, the inhibition in assay [7] worked out at 12.9%; in [20], 34.8%; in [8], 76.3%; in assay [9], 77%; in [10] it was 82.4%; in assay [11], 62.5%. In addition, the inhibition was 80.5% in assay [12]; 2.31% in assay [13]; 2.41% in assay [14]; 3.25% in assay [15]; 6.48% in assay [16]; 3.99% in assay [17]. Further, the inhibition was 1.74% in assay [18] and -5.38% in assay [19].

Take `Cc1ccc2c(-c3ccnc(Nc4ccccc4)n3)c(-c3ccc(F)cc3)nn2n1`: the inhibition in assay [1] was found to be 70.6%; in assay [2], 6.49%; in assay [3], 11.4%; in assay [4] it was 12.9%; in assay [5], 56.9%; in [6], 3.68%. Besides, the inhibition in assay [7] is 32.3%; in assay [20] it was 67.3%; in [8] it was 88.7%; in assay [9], 0.47%; in assay [10], 8.06%; in [11], 2.61%. Besides, the inhibition in [12] was found to be 5.64%; in assay [13] it was 9.59%; in assay [14], 10.9%; in assay [15] it was 7.81%; in assay [16], 13%; in [17] it was 6.27%. The values for the inhibition in assay [18] and in assay [19] were 8.54% and 1.19%, respectively.
